# Test results reported in PubChem BioAssay (NCATS).
# A number with no mark means an inactive call. The call rests on the fitted dose curve; in most records, active means well fitted curve in the direction sought with a large enough effect; inconclusive means small, poorly fitted or top-dose-only effect, or effect the other way, or another doubt; inactive means no such curve, though single readings can be large or run the other way.
# Assay: qHTS of Nrf2 Activators: LOPAC Validation (AID 624149); further: 0% is about no effect
# Settings: Nrf2/ARE reporter cell assay; series mostly up to 46.1 µM; activation: at the top concentration
# Text: Many diseases have some form of oxidative stress injury and ties to inflammation, causing a host of problems for the patient. The antioxidant response element (ARE) plays an important role in alleviating the harmful effects of oxidative stress. The antioxidant response element (ARE) is a transcriptional regulatory element involved in the activation of genes coding for a number of antioxidant proteins and detoxifying enzymes. These enzymes work in concert to protect tissues from oxidative insults and chemical toxicities in human hepatocytes and immune cells. The protective effects of ARE activation are primarily triggered through Nrf2 (NF-E2-related factor) binding to and activating AREs. It is known that Nrf2 controls the production of over 250 antioxidant and detoxification proteins (Hu et al., 2006), thereby protecting tissues by increasing cellular antioxidant content and suppressing inflammatory signaling pathways. The transcription factor Nrf2 is a central link between oxidative chemicals, such as phenolic antioxidants and electrophilic compounds, and the activation of ARE. Nrf2 levels are constitutively low as a consequence of its interaction with Keap1, which targets its degradation (Zipper and Mulcahy, 2002). Electrophiles react with key cysteine residues in Keap1, releasing Nrf2 and allowing its translocation to the nucleus. Once within the nucleus, Nrf2 complexes with coactivators such as p300, and binds to the AREs to induce gene transcription of cytoprotective enzymes, resulting in the prevention of toxicity. Activation of Nrf2 protects tissues by increasing cellular antioxidant content and suppressing inflammatory signaling pathways. Identifying novel and potent Nrf2 activators by using the AREc32 cell line to detect ARE activation by small molecules will lead to the identification and development of probes to study protective pathways in multiple tissues. These specific probes are essential to study the ARE pathway, and eventually to determine whether this pathway does activate genes that could protect against a host of diseases, including cardiovascular diseases, obesity, diabetes, Alzheimer's, and Parkinson's disease.
# This project's aim is to identify novel and potent Nrf2 activators by using the AREc32 cell line to detect ARE activation by small molecules, which will lead to the identification and development of probes to study the ARE pathway.
# NIH Chemical Genomics Center [NCGC]
# NIH Molecular Libraries Probe Centers Network [MLPCN]
# Assay Submitter (PI): Curtis Klaassen, University of Kansas Medical Center
# 5 uL of 1000 cells/well of AREc32_Fluc cells are seeded into 1536-well plate in OPTI-MEM medium with 5% FBS. The plates are incubated overnight at 37 deg C with 5% CO2. Then through pin tool transfer, 23 nL of compounds are added to each well before a 24 hr incubation at 37 deg C with 5% CO2. After the addition of 2.5 uL of Steady-Glo. the plates are kept at RT for 30 min, before they are read on the ViewLux
row,SMILES,activation [%]
1,COc1cc2nc(N3CCN(C(=O)C4CCCO4)CC3)nc(N)c2cc1OC (stereo unspecified),-1.71
2,O=c1cc(N2CCOCC2)oc2c(-c3ccccc3)cccc12,-1.2
3,O=C(c1ccccc1)c1ccc2n1CCC2C(=O)O (stereo unspecified),-2.03
4,CNC[C@H](O)c1ccc(O)c(O)c1,-2.22
5,Nc1ccn([C@@H]2O[C@H](CO)[C@@H](O)C2O)c(=O)n1 (stereo partly specified),-0.603
6,O=C1NC(=O)C(c2ccccc2[N+](=O)[O-])=C1Nc1ccc(O)c(Cl)c1,6.57
7,OC(CN1CCN(c2cccc(Cl)c2)CC1)C(c1ccccc1)c1ccccc1 (stereo unspecified),-1.75
8,O=c1ccc2ccc(O)c(O)c2o1,-1.07
9,COc1ccccc1N1CCN(CCN(C(=O)C2CCCCC2)c2ccccn2)CC1,-2.59
10,O=c1c(O)c(-c2cc(O)c(O)c(O)c2)oc2cc(O)cc(O)c12,8.48
11,Cc1c(OCC(F)(F)F)ccnc1CS(=O)c1nc2ccccc2[nH]1 (stereo unspecified),11.7
12,O=c1c(O)c(-c2ccc(O)cc2O)oc2cc(O)cc(O)c12,-2.33
13,C[C@H](Cc1ccc(O)c(O)c1)[C@@H](C)Cc1ccc(O)c(O)c1,22.2
14,CN(C)CCCC1(c2ccc(F)cc2)OCc2cc(C#N)ccc21 (stereo unspecified),-1.99
15,CC1(C)NC(=O)N(c2ccc([N+](=O)[O-])c(C(F)(F)F)c2)C1=O,-1.92
16,Nc1nc(N)c(N=O)c(OCC2CCCCC2)n1,0.994
17,CC(C)c1ccc2c(c1)c(SC(C)(C)C)c(CC(C)(C)C(=O)O)n2Cc1ccc(Cl)cc1,-1.79
18,CC(=O)N1CCN(c2ccc(OC[C@H]3CO[C@](Cn4ccnc4)(c4ccc(Cl)cc4Cl)O3)cc2)CC1,1.12

row,SMILES,activation [%]
1,NC(=NCc1ccccc1)NC(=O)c1nc(Cl)c(N)nc1N,1.32
2,Oc1ccc2ccccc2c1SSc1c(O)ccc2ccccc12,7.02
3,Oc1ccc(-c2nc(-c3ccc(F)cc3)c(-c3ccncc3)[nH]2)cc1,0.775
4,CC(=O)O[C@H]1C(=O)[C@@]2(C)C([C@H](OC(=O)c3ccccc3)[C@]3(O)C[C@H](OC(=O)[C@H](O)[C@@H](NC(=O)c4ccccc4)c4ccccc4)C(C)=C1C3(C)C)[C@]1(OC(C)=O)CO[C@@H]1C[C@@H]2O (stereo partly specified),-2.64
5,O=C1c2c(O)cc(O)cc2OC(c2ccc(O)c(O)c2)C1O (stereo unspecified),4.57
6,Nc1nc(OCc2ccccc2)c2[nH]cnc2n1,3.04
7,CC1(C)C(=O)N(CCN2CCC(C(=O)c3ccc(F)cc3)CC2)c2ccccc21,8.32
8,O=C(CCc1ccc(O)cc1)c1c(O)cc(O)cc1O,-1.97
9,COc1ccc2cc([C@H](C)C(=O)O)ccc2c1,0.176
10,O=C1c2ccccc2-c2n[nH]c3cccc1c23,-0.588
11,O=Nc1c(-c2c(O)[nH]c3cc(Br)ccc23)[nH]c2ccccc12,-3.37
12,NNc1nncc2ccccc12,5.7
13,C[C@@H](N)C1CCC(C(=O)Nc2ccncc2)CC1 (stereo partly specified),1.05
14,O=C(O)c1cccnc1Nc1cccc(C(F)(F)F)c1,-1.53
15,NCCCCNCCCN,3.76
16,CCOC(=O)C(C)Oc1cccc2c(=O)n(CC(=O)Nc3ccc4c(c3)OCCO4)ccc12 (stereo unspecified),-1.6
17,COc1cc2c(cc1OC)C1CC(=O)C(CC(C)C)CN1CC2 (stereo unspecified),-2.07
18,Cc1cc(O)c2c(c1)C(=O)c1cc(O)cc(O)c1C2=O,16
